# Data reported in article PMC5540273 (PLoS ONE, 2017).
# Tested on: S6K1
# Details: concentration: 1 μM, replicates: in singlicate; n = 1
# 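Note: KINOMEscan kinase panel screen.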
row,SMILES,%Inh [%]
1,CN(c1ccc(NC(=O)Nc2cc(C(F)(F)F)ccc2F)cc1)c1ccnc(Nc2ccc(S(N)(=O)=O)cc2)n1 [GW809893],40
2,Nc1ncnc2c1nc(-c1ccccc1)n2-c1ccccc1 [SKF-97293],29
3,CN1CCN(CCCNc2nccc(-c3c(-c4ccc(F)cc4)nn4cc(C(F)(F)F)ccc34)n2)CC1 [GW621581],1
4,O=C(Nc1cccc(-c2nn3ccccc3c2-c2ccnc(Nc3cccc(C(F)(F)F)c3)n2)c1)c1c(F)cccc1F [GSK292658],0
5,COc1cc(Nc2nccc(N3CCC(NC(=O)Nc4cccc(C(C)=O)c4)C3)n2)cc(OC)c1OC (stereo not shown) [GSK1379753],19
6,Cl.Cl.NCC(C(=O)Nc1cc(Br)c(-c2ccnc3[nH]ccc23)s1)c1ccccc1 (stereo not shown) [GSK1269851],35
7,COc1ccc(Nc2nccc(NCCNC(=O)c3cc4ccccc4s3)n2)cc1 [GSK1379896],7
8,Cc1ccc(F)c(C(=O)Nc2cccc(-c3nn4ccccc4c3-c3ccnc(Nc4cccc(F)c4)n3)c2)c1F [GSK361061],0
9,Cl.Cl.NCC(NC(=O)c1cc(-c2ccccc2)c(-c2ccnc3[nH]ccc23)s1)c1ccccc1 (stereo not shown) [GSK1321561],6
10,Cc1cccc(Nc2nc(N[C@H]3CCNC3)ncc2C(N)=O)c1.Cl [GSK2197149],5
11,COc1cccc(C2=C(Nc3ccc(Cl)c(C(=O)O)c3)C(=O)NC2=O)c1 [SB-390769],2
12,O=C(Nc1cccc(-c2nn3ccccc3c2-c2ccnc(Nc3cccc(F)c3)n2)c1)c1c(F)ccc(F)c1Cl [GSK357952],2
13,COc1cccc(NC(=O)NC2CCN(c3ccnc(Nc4cc(OC)c(OC)c(OC)c4)n3)C2)c1 (stereo not shown) [GSK1379763],0
14,O=c1[nH]cc(-c2ccc(N3CCOCC3)cc2)c2sc(-c3cn[nH]c3)cc12 [GSK2276055],0
15,CC(C)(C)c1ccc2nccc(Nc3cccc(O)c3)c2c1 [GW856795],9
16,COc1ccc(Nc2nccc(N3CCC(NC(=O)Nc4cccc(OC)c4)C3)n2)cc1 (stereo not shown) [GSK1379742],0
17,CCS(=O)(=O)c1ccc(OC)c(Nc2nccc(-c3c(-c4cccc(NC(=O)c5c(F)cccc5F)c4)nn4ncccc34)n2)c1 [GSK326180],6
18,CC(C)c1nc(-c2cccc(NS(=O)(=O)c3c(F)cccc3F)c2F)c(-c2ccnc(Nc3ccc(N4CCOCC4)nc3)n2)s1 [GSK2008607],82
19,Fc1ccc(-c2ncn(C3CCNCC3)c2-c2ccnc(Oc3ccc(-c4ccccc4)cc3)n2)cc1 [SB-245391],11

row,SMILES,%Inh [%]
1,O=C(Nc1n[nH]c2cc(-c3ccoc3)ccc12)C1CC1 [SB-738481],36
2,Nc1ncc(-c2cccnc2)c2scc(-c3ccc4c(c3)CCN4C(=O)Cc3ccccc3)c12 [GSK683281],0
3,Nc1ncc(-c2ccc3nccc(-c4ccncc4)c3c2)cc1S(=O)(=O)N1CCOCC1 [GSK1627798],0
4,C[C@@H]1CC[C@@H](C(=O)Nc2ccccc2)CN1c1cc(-c2ccc3c(N)n[nH]c3c2)nc(N)n1 [GSK2286062],0
5,Cn1cc(-c2ccc3c(c2)CCN3C(=O)Cc2cccc(F)c2)c2c(N)ncnc21 [GSK2603358],12
6,Cc1ccc(C(=O)N2CC[C@@H](O)C2)cc1-n1c(C)cc(OCc2ccc(F)cc2F)c(Br)c1=O,0
7,CN1CCN(Cc2cccc(-c3ccc4c(Nc5ccc(Oc6ccccc6)cc5)ccnc4c3)c2)CC1 [GW578342],0
8,CN(C)S(=O)(=O)c1cc(-c2ccc3nccc(-c4cccc(S(N)(=O)=O)c4)c3c2)cnc1N [GSK1669921],19
9,COc1cc(Nc2nccc(-c3c(-c4cccc(NC(=O)c5c(F)cccc5F)c4)nn4ncccc34)n2)cc(OC)c1OC [GSK327238],38
10,COCCOCCOc1cc2ncc3c4ccc(C#N)cc4[nH]c3c2cc1OC,61
11,Cc1ccc(C(=O)Nc2ccc(Nc3ccnc4cc(-c5nccs5)ccc34)cc2O)cc1.Cl [GW494702],11
12,CC(=O)N1CCN(c2ccc(Nc3nccc(-c4sc(C(C)C)nc4-c4cccc(NS(=O)(=O)c5cccc(Cl)c5)c4)n3)cn2)CC1 [GSK1660437],0
13,COc1cccc(C(=O)Nc2cccc(Oc3ccc4nc(NC(=O)C5CC5)cn4n3)c2)c1,0
14,Cc1cccc(NC(=O)Nc2ccc(Oc3ncnc4ccn(C)c34)cc2)c1,0
15,Cc1ccc(S(=O)(=O)Nc2ccc(Nc3nccc(Nc4cccc5[nH]ncc45)n3)cc2)cc1 [GSK581271],14
16,O=C(Nc1ccccc1F)NC1CCN(c2ccnc(Nc3ccc(F)cc3)n2)CC1 [GSK1379800],0
17,Nc1n[nH]c2cnc(-c3ccccc3)cc12 [SB-642124],10
18,c1ccc(-c2n[nH]cc2Nc2ccnc3ccccc23)nc1 [GW694077],33
